Screens: PubChem BioAssay, several laboratories
SUMO Mot1 rescue: inhibitors of SUMOylation pathway: yeast Mot1-301 growth rescue | S. cerevisiae Mot1-301 growth rescue, ATP luminescence, 38.5C; percent above DMSO median, 100 means doubled | growth rescue, % at 18.8 µM | 320,000 compounds, 1% hits | AID 2716;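 active = every valid replicate shows activation above 250% relative to neutral control wells; inactive = the rest, any valid replicate at or below 250%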;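 note: OY570 slx delta 5 strain wells were the positive control but not used for scaling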
NTR1 ag: activates human neurotensin receptor 1. NTR1-U2OS beta-arrestin-GFP spot imaging, agonist mode. P30989. AID 493036. activation, % at 20 µM. 330,000 compounds, 0.17% hits;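 active = activation at or above 40% of the spot to cytoplasm intensity ratio, with at least 20 cells analyzed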;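 note: 0% = DMSO without peptide and 100% = 100 nM NTR1 peptide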
AHR act: activates the human aryl hydrocarbon receptor; P35869; AHR-responsive luciferase reporter cells, luminescence; activation, % at 5 µM; 320,000 compounds, 2.5% hits; AID 2796; in the data active = activation above about 47%;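 note: 0% = vehicle wells and 100% = reference agonist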
Target sequence (P35869 whole entry, looked up): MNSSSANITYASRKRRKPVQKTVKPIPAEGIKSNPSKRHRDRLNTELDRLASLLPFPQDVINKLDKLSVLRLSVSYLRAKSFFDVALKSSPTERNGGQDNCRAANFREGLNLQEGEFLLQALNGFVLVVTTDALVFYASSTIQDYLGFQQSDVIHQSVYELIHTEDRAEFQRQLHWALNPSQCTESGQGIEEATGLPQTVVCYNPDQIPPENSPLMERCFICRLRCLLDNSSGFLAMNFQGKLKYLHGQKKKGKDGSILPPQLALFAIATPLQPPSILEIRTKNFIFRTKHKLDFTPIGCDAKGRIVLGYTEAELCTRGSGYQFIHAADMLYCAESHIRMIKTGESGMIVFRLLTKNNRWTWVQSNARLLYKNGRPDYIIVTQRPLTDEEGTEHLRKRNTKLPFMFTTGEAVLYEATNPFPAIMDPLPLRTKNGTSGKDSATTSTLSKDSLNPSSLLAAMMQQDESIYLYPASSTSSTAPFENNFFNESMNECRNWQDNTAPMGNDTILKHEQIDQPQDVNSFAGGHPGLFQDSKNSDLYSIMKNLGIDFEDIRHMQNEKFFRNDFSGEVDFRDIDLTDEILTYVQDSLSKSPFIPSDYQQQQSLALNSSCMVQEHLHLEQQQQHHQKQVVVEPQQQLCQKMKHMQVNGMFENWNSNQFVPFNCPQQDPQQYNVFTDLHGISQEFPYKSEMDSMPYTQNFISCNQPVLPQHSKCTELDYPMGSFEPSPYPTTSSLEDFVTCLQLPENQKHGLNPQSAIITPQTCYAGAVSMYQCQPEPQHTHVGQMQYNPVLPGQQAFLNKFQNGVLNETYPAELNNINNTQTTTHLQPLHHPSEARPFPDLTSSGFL
NR3A LBD binder: NR3A (human) ligand-binding domain modulation | 340,000 compounds, 2.5% hits | AID 1259313 | Tm shift relative to glycine control, % at 25 µM | NR3A LBD differential scanning fluorimetry, Tm shift; 0% = protein alone, 100% = glycine-bound protein;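 active = melting temperature shift of at least 10% of the positive control shift, at one fixed dose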
Cardio protect: modulators protecting cardiomyocytes from myocardial damage; H9c2 cardiomyocytes, H2O2 injury protection, ATPLite, 2 h; protection from H2O2 cell death, % at 20 µM; 360,000 compounds, 0.63% hits;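 active = compounds giving at least 50% protection of heart cells from peroxide-induced death in the single-dose screen, raw or plate-pattern-corrected value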;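 note: 0% = DMSO wells with peroxide and 100% = DMSO wells without peroxide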
AI-2 QS modul: modulates the Vibrio harveyi AI-2 quorum sensing system; 300,000 compounds, 0.4% hits; Vibrio harveyi JMH597 AI-2 luminescence/OD600 ratio, 9 h; stronger effect = lower value; strain lacks LuxN and CqsS sensors; 0 = neutral-control median; activity change, % at 7.5 µM; in the data active = activity change below about -75%, passing the limit was not always enough;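 note: luminescence divided by OD600 gain over 9 h not by final OD600 alone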
Active calls of the source: *; ? = inconclusive; . = no result shown. Shown are actives, neighbours in structure and some others; about 6.2% of the full set was active somewhere.

SMILES | SUMO Mot1 rescue | NTR1 ag | AHR act | NR3A LBD binder | Cardio protect | AI-2 QS modul
NS(=O)(=O)c1cccc(NC(=O)COC(=O)c2cc(Cl)ccc2[N+](=O)[O-])c1 | -17.7 | 0.9 | -0.4 | -2.5 | -2.2 | -79.1*
COc1cccc(NC(=O)NC2CC(=O)N(c3ccc4c(c3)OCCO4)C2)c1 (stereo unspecified) | -9.8 | -1.1 | -3.3 | -1.1 | -0.6 | 36.2
O=C(NCC(O)c1nc2ccccc2[nH]1)c1cc2ccccc2[nH]1 (stereo unspecified) | . | . | . | . | 4.3 | .
Nc1nonc1-n1nnc(C(=O)N/N=C/c2cccc(Cl)c2)c1-c1cccs1 | 42.9 | 3.2 | 6.4 | 27.1* | -6.8 | 22.9
Cc1ccnc(NC(=O)CCC(=O)N(CC(=O)NCC2CCCO2)Cc2ccc(F)cc2)c1 (stereo unspecified) | 7.1 | 0.0 | -1.1 | 10.8* | 14.1 | 6.5
COc1ccccc1/C=C/C(=O)NCCc1ccccn1 | -27.6 | -0.5 | 63.3* | -0.1 | -4.5 | 3.5
O=c1oc2cc(OCc3c(F)cccc3Cl)ccc2cc1-c1ccccn1 | 265.1 | 5.1 | 15.2 | -3.5 | -14.0 | 3.0
Cn1cccc1/C=N/NC(=O)c1cccnc1 | -0.3 | -0.5 | 5.7 | 2.0 | -1.8 | 3.4
O=c1c(O)c(-c2cccs2)oc2ccc(Cl)cc12 | 26.0 | 5.0 | 0.7 | -6.8 | 74.2* | 31.9
CC(C)(C)c1ccc(-c2cc(-c3ccccc3O)[nH]n2)cc1 | 410.1 | 8.5 | 7.7 | 19.4* | -15.3 | 57.2
CCCCN(C(=O)CC1CCCC1)c1c(N)n(Cc2ccccc2)c(=O)[nH]c1=O | . | . | . | . | 1.6 | .
Nc1c(C(=O)Nc2ccccc2)sc2nc(-c3ccco3)ccc12 | 58.0 | -1.5 | 19.0 | -11.0 | 29.0 | -16.4
FC(F)(F)c1cnc(COc2ccc(Cl)cc2Cl)c(Cl)c1 | 6.9 | 1.7 | -2.0 | 15.4* | -6.2 | 4.2
C=C(C)COc1ccc(-c2[nH]ncc2Oc2ccccc2OCC)c(O)c1 | -6.9 | 38.7 | 25.0 | 11.1* | 3.8 | 20.8
Nc1nc(CCl)nc(N(c2ccccc2)c2ccccc2)n1 | -7.0 | 6.3 | -0.9 | 1.2 | 0.7 | 26.1
O=C(Nc1nccs1)c1cc(-c2ccccc2)nc2ccccc12 | 27.8 | 1.4 | 25.5 | -4.3 | 29.4 | 20.3
Cc1noc(C)c1S(=O)(=O)Nc1ccc(C(=O)Nc2ccc(OC(F)(F)F)cc2)cc1 | 185.5 | 0.2 | 8.2 | 12.1* | -5.1 | .
CC(C)(CCl)C(=O)Nc1ccc(C(F)(F)F)cc1 | -15.3 | 0.1 | -1.4 | -0.6 | 4.3 | 25.6
O=C(NC1CCCCC1)c1cc(S(=O)(=O)N2CCCC2)ccc1Cl | 4.9 | 2.1 | -3.2 | 1.1 | -6.8 | 9.1
O=C(Nc1nc(-c2ccccn2)cs1)c1ccc(S(=O)(=O)N2CCCCC2)cc1 | -19.6 | 12.5 | 33.5 | . | . | ?
Cc1csc(NC(=O)Nc2cccc(Cl)c2)n1 | -1.6 | 5.5 | 22.7 | 27.9* | -15.3 | 6.1
CCn1c(SCC(=O)NC2CCCCC2)nc2ccccc2c1=O | -12.4 | -0.1 | 4.0 | 0.4 | 7.0 | 6.2
c1ccc(C2=Nc3ccccc3OC2)cc1 | . | 1.7 | 21.4 | -19.5 | -6.0 | 18.6
CC(C)C(=O)Nc1ccc(Nc2ccccc2)cc1 | -14.0 | -2.2 | -1.8 | 26.1* | 9.1 | -57.1
CCc1ccc(NC(=O)Cn2c(SC)nc3ccccc32)cc1 | 14.4 | -0.2 | 77.6* | -0.2 | -5.0 | -3.4
SMILES | SUMO Mot1 rescue | NTR1 ag | AHR act | NR3A LBD binder | Cardio protect | AI-2 QS modul
Cc1ccccc1CNC(=O)CCC(=O)N1CCOc2ccc(Cl)cc21 | 31.9 | 5.2 | 3.1 | 1.7 | 1.6 | 36.7
NC(CO)c1csc(NC(=O)Nc2cccc(Cl)c2)n1 (stereo unspecified) | . | . | . | . | 15.6 | .
Cc1oc(-c2cccs2)cc1C(=O)N1CCCC(C)(C(=O)O)C1 (stereo unspecified) | . | . | . | . | 1.1 | .
COc1cccc(NC(=O)CN(C)C(=O)c2ccc(NC(=O)CC3SC(N4CCCCC4)=NC3=O)cc2)c1 (stereo unspecified) | -12.3 | -0.5 | -1.6 | 4.5 | -1.9 | -7.2
CCc1nnc(SCC(=O)Nc2ccccc2)n1CC1CCCO1 (stereo unspecified) | -8.2 | 1.7 | . | -1.1 | -0.4 | 7.5
COc1ccc(/C=N/Nc2nc(C)cc(-c3ccccc3)n2)cc1OC | -13.0 | 2.2 | 52.1* | -1.5 | 36.5 | 6.5
CC(=O)Nc1ccc(CCNC(=O)c2ccc3ccccc3c2O)cc1 | . | . | . | 24.1* | 0.6 | .
O=C(CN(c1cccc([N+](=O)[O-])c1)S(=O)(=O)c1ccccc1)N1CCCCC1 | 340.6* | 0.0 | -1.8 | -0.6 | -1.6 | 10.8
CS(=O)(=O)N1CCC(C(=O)Nc2cc(Cl)c(Cl)cc2Cl)CC1 | -1.5 | -0.3 | -1.5 | -1.5 | 9.0 | .
COc1ccc(N=C2NN=C(c3ccc4c(c3)OCCO4)CS2)cc1 | 11.7 | 0.8 | 3.3 | -1.4 | 2.9 | 38.7
O=C(OCC(=O)N1CCN(c2ccccc2)CC1)c1ccc2ccccc2n1 | -47.5 | -1.1 | 9.8 | 14.2* | -0.6 | 12.3
Cc1ccc(O)c(N=CC2=C(O)c3ccccc3C2=O)c1 | 29.2 | 3.0 | 78.4* | -12.1 | 15.3 | -65.8
COc1cc2sc(-c3ccc(S(C)(=O)=O)cc3)c(C#CCO)c2cc1OC | 0.8 | 7.7 | 10.3 | -5.2 | 53.3* | .
O=c1nc(N2CCCC2)nc(N2CCCC2)[nH]1 | -2.4 | 0.5 | 2.1 | -1.2 | 3.1 | 23.3
CC(OC(=O)CCCN=C1NS(=O)(=O)c2ccccc21)C(=O)c1ccccc1 (stereo unspecified) | -5.9 | -0.1 | 58.9* | 1.9 | -8.1 | 46.1
COc1cc(C(=O)COC(=O)C2CCN(c3ccc(C(F)(F)F)cn3)CC2)ccc1OC(F)F | 1.4 | 0.8 | 3.2 | 11.2* | -11.5 | 1.0
COc1ccccc1-c1cnc(C(O)c2ccc(Cl)cc2C)[nH]1 (stereo unspecified) | . | . | . | . | -6.6 | .
O=C(CN1C(=O)S/C(=C\C=C\c2ccccc2)C1=O)Nc1ccc(O)cc1 | -1.9 | 13.5 | -3.5 | 14.9* | -6.2 | 23.9
O=C(CSc1nnc(CNC(=O)c2cccs2)o1)Nc1cccc(Cl)c1 | -3.9 | -0.9 | 9.6 | -5.6 | -8.6 | 38.2
COc1cccc(OC)c1C(=O)Nc1cc(C)nn1-c1nc2ccccc2[nH]1 | -4.8 | 9.4 | 39.3 | -11.5 | 77.2* | 21.4
O=C(CCc1nnc(CCc2c[nH]c3ccccc23)o1)NC1CCC1 | 665.7 | 0.7 | 17.6 | -1.3 | 2.7 | 9.3
CCCCn1c(SCC(=O)c2ccc(OCC)cc2)nc2cc(S(N)(=O)=O)ccc21 | -13.0 | 9.2 | 48.4* | -5.4 | -8.6 | 31.7
Cn1c(N)c(C(=O)COC(=O)c2cc(S(=O)(=O)N3CCOCC3)ccc2F)c(=O)n(C)c1=O | -2.6 | 29.5 | 0.3 | 0.5 | 11.3 | .
